# Experimental data reported in PubChem BioAssay (NCI).
# This is part of a sample that, as a whole, favours compounds with a hit. Of some 79,000 tested, about 15% had one in any assay. The source made the active and inactive calls. Rule as the data show it: active = growth inhibition above about 70%; inactive = the rest.
# Assay: NCI Yeast Anticancer Drug Screen. Data for the bub3 strain (AID 167)
# Details: S. cerevisiae bub3 mutant strain, at 50.0 µM, hits give high values
# Method in brief: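 Screening used yeast with an engineered genetic alteration affecting cell cycle control. Compound-exposed cultures were compared with vehicle cultures, and reduced growth was taken as inhibition.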
row,Structure (SMILES),growth inhibition
1,C=C(COC(C)=O)CC(/C=C(\C)CCC=C(C)C)OC(C)=O (stereo unspecified),-5.25% (inactive)
2,Nc1nc2c(ncn2C2OCC(O)C(O)C2O)c(=O)[nH]1 (stereo unspecified),0.75% (inactive)
3,COc1cccc(NC(=O)CC(=O)Nc2cccc(OC)c2)c1,10.1% (inactive)
4,c1ccc(N=C2N=c3ccccc3=C2c2c(Nc3ccccc3)[nH]c3ccccc23)cc1,-4.7% (inactive)
5,Cc1ncc2c(=O)c3c(oc2n1)c1ccccc1n3Cc1ccccc1,11.7% (inactive)
6,O=C1NC2CCC(NC(=O)N1c1ccccc1)C1=C2C1,-3.4% (inactive)
7,CC(NCc1cc(O)c(CNC(C)c2ccccc2)cc1O)c1ccccc1 (stereo unspecified),12.4% (inactive)
8,Cc1cc(Cl)ccc1OCCCC(=O)NC(Cc1c[nH]c2ccccc12)C(=O)O (stereo unspecified),-2.4% (inactive)
9,OCCOCCNc1ncnc2cc(Cl)ccc12,7.2% (inactive)
10,COc1cc(C(=O)C(C)Br)cc(OC)c1OC (stereo unspecified),68.2% (inactive)
11,C[C@H](CCC(=O)O)[C@H]1CC[C@H]2[C@@H]3[C@@H](O)C[C@@H]4C[C@H](O)CC[C@]4(C)[C@H]3C[C@H](O)[C@]12C,-14.7% (inactive)
12,CC(=O)Nc1cc(F)c(N)c(F)c1,0.05% (inactive)
13,CS(=O)(=O)C(CCC(=O)c1cccs1)C(=O)c1ccccc1 (stereo unspecified),0.2% (inactive)
14,O=C1C2C3C=CC(C2C(=O)N1CCl)C1C2C(=O)N(CCl)C(=O)C2C31 (stereo unspecified),13.6% (inactive)
15,COc1cc(C2C3=C(COC3=O)Oc3cc4c(cc32)OCO4)cc(OC)c1OC(C)=O (stereo unspecified),-8.3% (inactive)
16,CC(C)CCCC(C)C1CCC2(C)C3CCC(C(C)O)C(C)(CCCO)C3CCC12C (stereo unspecified),23.8% (inactive)
